# Source: PubChem BioAssay
# Results filed as inconclusive are left out. Active and inactive are the calls of the source. Unless noted, the limit is not given here; nearly all actives have AC50 up to about 26 µM.
# Columns and labels:
# [1] = growth inhibition of DIPG glioma cells, dose response, cell-based, SU-DIPG-XVII, MIPE5.0, CellTiter-Glo, qHTS (AID 1347060); conditions: SU-DIPG-XVII viability, CellTiter-Glo ATP luminescence;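 as to AC50: cells exposed to compound for 48 hours before viability readout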
# [2] = growth inhibition of DIPG glioma cells, dose response, cell-based, SU-DIPG-XIII, MIPE4.0, CellTiter-Glo, qHTS (AID 1347061; cut-off not given, nearly all actives have AC50 up to about 37 µM;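 also: cells exposed to compound for 48 hours before readout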); conditions: SU-DIPG-XIII viability, CellTiter-Glo ATP luminescence
# [3] = growth inhibition of DIPG glioma cells, dose response, cell-based, JHH-DIPG-1, MIPE4.0, CellTiter-Glo, qHTS (AID 1347062; cut-off not given, nearly all actives have AC50 up to about 27 µM;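 as to AC50: cells exposed to compound for two days before readout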); conditions: JHH-DIPG-1 viability, CellTiter-Glo ATP luminescence
# [4] = growth inhibition of DIPG glioma cells, dose response, cell-based, SU-DIPG-IV, MIPE4.0, CellTiter-Glo, qHTS (AID 1347063; cut-off not given, nearly all actives have AC50 up to about 30 µM;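 also: compound exposure lasted 48 hours before the viability readout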); conditions: SU-DIPG-IV viability, CellTiter-Glo ATP luminescence
# [5] = growth inhibition of DIPG glioma cells, dose response, cell-based, SU-DIPG-XIII, MIPE5.0, CellTiter-Glo, qHTS (AID 1347064; cut-off not given, nearly all actives have AC50 up to about 23 µM;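 as to AC50: cells exposed to compound for 48 hours before the viability read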); conditions: SU-DIPG-XIII viability, CellTiter-Glo ATP luminescence
# [6] = viability loss in pontine glioma line – cell-based, SU-DIPG-XXV, MIPE5.0, CellTiter-Glo, qHTS, dose response (AID 1347065); conditions: CellTiter-Glo ATP luminescence;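 also: cells exposed to compound for 48 hours before ATP readout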
# [7] = SU-DIPG-VI glioma cell viability, MIPE4.0 library, CellTiter-Glo luminescence, qHTS (AID 1347066; cut-off not given, nearly all actives have AC50 up to about 30 µM;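 also: cells exposed to compound for 48 hours before readout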); conditions: CellTiter-Glo ATP luminescence
# [8] = JHH-DIPG-1 glioma cell viability, MIPE5.0 library, CellTiter-Glo luminescence, qHTS (AID 1347067); conditions: JHH-DIPG-1 glioma viability, CellTiter-Glo ATP luminescence;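 also: cells exposed to compound for 48 hours before readout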
# [9] = system: Aerobactin synthetase IucA (Klebsiella pneumoniae); assay: IucA aerobactin synthetase inhibitors, biochemical, Tocris library, absorbance (AID 1345561; call rule not given here;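 also: 100% = enzyme without compound and 0% = no enzyme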); conditions: purified IucA enzyme assay, absorbance (OD) read-out; stronger effect = lower value;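 tested at 8 µM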
# [10] = sensitizers of A549 cells to miR-34 induction, primary screen, imaging, A549 dox-inducible miR-34, nuclei and caspase counts (AID 1347080;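 active = compounds whose cell count with miR-34 switched on is under 0.7 times the count with it off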); conditions: A549 miR-34 inducible, Hoechst nuclei count, 48 h
# [11] = viability rescue of complex I mutant cybrids, primary screen, cell-based, galactose medium, ATP luminescence (AID 1645843;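 active = z-score of at least 1.8 in each of two replicates, scored against plate mean and spread of sample wells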;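 also: positive z means more ATP and so rescue of galactose-driven cybrid death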); conditions: complex I mutant cybrid cells, 72 h, stronger effect = higher value
# [12] = SU-DIPG-XXV glioma cell viability, MIPE5.0 library, qHTS (AID 1347068; cut-off not given, nearly all actives have IC50 up to about 30 µM;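 as to IC50: cells exposed to compound for 48 hours before viability readout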)
# [13] = liver-stage malaria parasite growth inhibition, primary screen, cell-based, HepG2, luciferase luminescence, HepG2 viability (AID 624349; in the data active = parasite load remaining mostly below about 12%, no sharp cut-off; inactive = mostly above about 10%;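 also: 100% = mean of DMSO negative control wells on the same plate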); conditions: P. berghei liver stage in HepG2, luciferase luminescence, concentration not given here; parasite load remaining: stronger effect = lower value; viability: measured here: HepG2 viability without parasites
# [14] = stronger effect = lower value, cell number ratio, induced over uninduced
# [15] = measured here: relative caspase fold change +Dox/-Dox
# [16] = measured here: total cells with miR-34 induction, stronger effect = lower value
# [17] = measured here: total cells without miR-34 induction
smiles,measurement,setting,value
NCC(=O)Nc1cncc(-c2nn3c(=O)cc(N4CCNCC4)nc3s2)c1,outcome,[1],inactive
C=CCNc1c(O)cc2c(O)c1C[C@@H](C)C[C@H](OC)[C@H](O)[C@@H](C)/C=C(/C)[C@H](OC(N)=O)[C@@H](OC)/C=C\C=C(\C)C(=O)N2,AC50,[1],0.525 µM (active)
same,AC50,[2],1.05 µM (active)
same,AC50,[3],0.332 µM (active)
same,AC50,[4],0.148 µM (active)
same,AC50,[5],1.66 µM (active)
same,AC50,[6],3.72 µM (active)
same,AC50,[7],14.8 µM (active)
same,AC50,[8],0.468 µM (active)
CCOC(=O)C12CC1/C(=N\O)c1ccccc1O2 (stereo not given),remaining activity,[9],109% (inactive)
same,fold change,[10]; [14],0.923 (inactive)
same,fold change,[10]; [15],1.17
same,cell count,[10]; [16],8510
same,cell count,[10]; [17],9220
same,z-score,[11],-0.07 (inactive)
OC[C@H]1O[C@@H](n2cnc3c2NC=NC[C@H]3O)C[C@@H]1O,outcome,[1],inactive
same,outcome,[2],inactive
same,outcome,[3],inactive
same,outcome,[4],inactive
same,outcome,[5],inactive
same,outcome,[6],inactive
same,outcome,[7],inactive
same,outcome,[8],inactive
same,outcome,[12],inactive
COc1cc(CCc2cc(NC(=O)c3ccc(N4C[C@@H](C)N[C@@H](C)C4)cc3)n[nH]2)cc(OC)c1,AC50,[1],0.417 µM (active)
same,AC50,[2],8.33 µM (active)
same,AC50,[3],18.7 µM (active)
same,AC50,[4],16.6 µM (active)
same,AC50,[5],0.235 µM (active)
same,AC50,[6],0.263 µM (active)
same,AC50,[7],23.5 µM (active)
same,AC50,[8],13.2 µM (active)
same,IC50,[12],8.33 µM (active)
CN(C(=O)CNC(=O)/C=C/c1cccc(Cl)c1)C1CCS(=O)(=O)CC1,AC50,[1],1.05 µM (active)
COc1ccc2c(OCc3nnc4ccc(-c5ccccc5)nn34)ccnc2c1,outcome,[1],inactive
same,outcome,[2],inactive
same,outcome,[3],inactive
same,outcome,[4],inactive
same,outcome,[5],inactive
same,outcome,[6],inactive
same,outcome,[7],inactive
same,outcome,[8],inactive
same,outcome,[12],inactive
CN(C)C(=O)n1nnnc1Cc1ccc(-c2ccccc2)cc1,remaining activity,[9],82% (inactive)
same,fold change,[10]; [14],1.31 (inactive)
same,fold change,[10]; [15],1.05
same,cell count,[10]; [16],1840
same,cell count,[10]; [17],1400
same,z-score,[11],-0.57 (inactive)
Cc1ccc(NC2=CC(=O)c3sc(C)nc3C2=O)cc1,parasite load remaining,[13],21% (inactive)
same,viability,[13],105%
same,remaining activity,[9],117% (inactive)
same,fold change,[10]; [14],0.814 (inactive)
same,fold change,[10]; [15],0.845
same,cell count,[10]; [16],1060
same,cell count,[10]; [17],1300
same,z-score,[11],-0.705 (inactive)
c1cc(CN2CCCNCCNCCCNCC2)ccc1CN1CCCNCCNCCCNCC1,outcome,[1],inactive
same,outcome,[2],inactive
same,outcome,[3],inactive
same,outcome,[4],inactive
same,outcome,[5],inactive
same,outcome,[6],inactive
same,outcome,[7],inactive
same,outcome,[8],inactive
same,outcome,[12],inactive
N#CNC(=NCCCCCCOc1ccc(Cl)cc1)Nc1ccncc1,AC50,[1],0.0295 µM (active)
same,AC50,[2],0.00469 µM (active)
same,AC50,[3],0.00132 µM (active)
same,AC50,[4],0.00469 µM (active)
same,AC50,[5],0.00833 µM (active)
same,AC50,[6],0.0132 µM (active)
same,AC50,[7],0.00526 µM (active)
same,AC50,[8],0.0148 µM (active)
CCC(C(=O)O)C1CCC(C)C(C(C)C(O)C(C)C(=O)C(CC)C2OC3(C=CC(O)[C@@]4(CC[C@](C)(C5CC[C@@](O)(CC)C(C)O5)O4)O3)C(C)CC2C)O1 (stereo not given in full),AC50,[1],2.35 µM (active)
same,AC50,[2],0.935 µM (active)
same,AC50,[3],3.32 µM (active)
same,AC50,[4],1.66 µM (active)
same,AC50,[5],3.32 µM (active)
same,AC50,[6],0.833 µM (active)
same,AC50,[7],1.87 µM (active)
same,AC50,[8],0.934 µM (active)
same,IC50,[12],2.35 µM (active)
COc1cc(C)c(Sc2cnc(NC(=O)c3ccc(CNC(C)C(C)(C)C)cc3)s2)cc1C(=O)N1CCN(C(C)=O)CC1 (stereo not given),AC50,[1],10.5 µM (active)
same,AC50,[2],16.6 µM (active)
same,AC50,[3],20.9 µM (active)
same,AC50,[4],7.43 µM (active)
same,AC50,[5],6.61 µM (active)
same,AC50,[6],4.17 µM (active)
same,AC50,[7],18.7 µM (active)
COc1ccc(OC)c2c(=S)c3ccccc3[nH]c12,parasite load remaining,[13],32.4% (inactive)
same,viability,[13],149%
same,remaining activity,[9],86.6% (inactive)
same,fold change,[10]; [14],0.958 (inactive)
same,fold change,[10]; [15],1.3
same,cell count,[10]; [16],8120
same,cell count,[10]; [17],8480
same,z-score,[11],0.325 (inactive)
C=C1C(=O)[C@@]23C(CC[C@@H]1[C@H]2O)[C@@]12CO[C@]3(O)[C@@H](O)[C@@H]1C(C)(C)CC[C@@H]2O (stereo not given in full),AC50,[1],9.34 µM (active)
same,AC50,[2],7.43 µM (active)
same,AC50,[3],4.18 µM (active)
same,AC50,[4],2.35 µM (active)
same,AC50,[5],6.61 µM (active)
same,AC50,[6],8.33 µM (active)
same,AC50,[7],3.72 µM (active)
same,AC50,[8],5.9 µM (active)
same,IC50,[12],9.34 µM (active)
COc1ccc(S(=O)(=O)Nc2cc(-c3c(O)ccc4ccccc34)c(O)c3ccccc23)cc1,AC50,[1],0.105 µM (active)
same,AC50,[2],13.2 µM (active)
same,AC50,[3],18.7 µM (active)
same,AC50,[4],7.43 µM (active)
same,AC50,[5],3.32 µM (active)
same,AC50,[6],2.35 µM (active)
same,AC50,[7],4.69 µM (active)
same,AC50,[8],2.95 µM (active)
same,outcome,[12],inactive
NS(=O)(=O)c1ccc(NC(=S)N2CCN(C/C=C/c3ccccc3)CC2)cc1,outcome,[1],inactive
COc1cccc2nc(-c3cccs3)nc(NN3C(=O)C=C(C)C3=O)c12,AC50,[1],0.833 µM (active)
same,AC50,[2],10.5 µM (active)
same,AC50,[3],16.6 µM (active)
same,AC50,[4],0.296 µM (active)
same,AC50,[5],2.09 µM (active)
same,AC50,[6],1.66 µM (active)
same,AC50,[7],3.72 µM (active)
same,AC50,[8],2.35 µM (active)
same,IC50,[12],7.42 µM (active)
CC(C)(C)C[C@H]1N[C@@H](C(=O)NC2CCC(O)CC2)[C@H](c2cccc(Cl)c2F)[C@@]12C(=O)Nc1cc(Cl)ccc12 (stereo not given in full),AC50,[1],23.5 µM (active)
C=CC(=O)N1CCc2ccc(-n3c(=O)ccc4cnc5ccc(-c6cnn(C)c6)cc5c43)cc21,AC50,[1],0.229 µM (active)
same,AC50,[2],8.33 µM (active)
same,AC50,[3],7.43 µM (active)
same,AC50,[4],2.35 µM (active)
same,AC50,[5],0.0723 µM (active)
same,AC50,[6],0.144 µM (active)
same,AC50,[7],3.72 µM (active)
same,AC50,[8],1.15 µM (active)
